Source: the supplement of paper PMC10849652
Targets with a hit are over-represented here; the source holds about 7,900 in all. About 0.6% of all pairs of compound and target were hits. Values without a mark were called inactive.

What was measured:
Assay in all cases: log2 fold change, soluble protein after heating vs DMSO (PISA); higher = thermal stabilisation; K562 cells, 10 uM, 30 min; active = over 0.2 and 3.5 SD of the protein, either way, in both replicates (recomputed)
[1] = compound: NC(=O)Nc1cc(-c2cccc(F)c2)sc1C(=O)N[C@H]1CCCNC1
How it was run: (§1)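 Soluble protein was quantified by TMTpro 16plex LC-MS/MS after channel sums were equalised. It was obtained as the supernatant after 21,000xg for 90 min from pooled aliquots of K562 cells (2×10^6 cells/mL, 10 μM compound, 30 min) heated for 3 min across 48°C-58°C and extracted in PBS with 0.5% NP-40 at 4°C. Thermal stability values are relative to control samples and come from duplicates. They are given as log2 fold changes.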

[2] = compound: NC(=O)c1cnc(N[C@@H]2CCCC[C@@H]2N)nc1Nc1cccc(-n2nccn2)c1
How it was run: as §1

[3] = compound: NC1(c2ccc(-c3nc4ccn5c(=O)[nH]nc5c4cc3-c3ccccc3)cc2)CCC1
How it was run: as §1

[4] = compound: NCC(=O)Nc1ccc(-n2nc(C(F)(F)F)cc2-c2ccc3c(ccc4ccccc43)c2)cc1
How it was run: as §1

entinostat = compound: Nc1ccccc1NC(=O)c1ccc(CNC(=O)OCc2cccnc2)cc1 [entinostat]
How it was run: as §1

vorinostat = compound: O=C(CCCCCCC(=O)Nc1ccccc1)NO [vorinostat]
How it was run: as §1

citarinostat = compound: O=C(CCCCCCNC(=O)c1cnc(N(c2ccccc2)c2ccccc2Cl)nc1)NO [citarinostat]
How it was run: as §1

silmitasertib = compound: O=C(O)c1ccc2c(c1)nc(Nc1cccc(Cl)c1)c1ccncc12 [silmitasertib]
How it was run: as §1

[5] = compound: O=C1NC(=O)C(c2cnc3ccccn23)=C1c1cn2c3c(cc(F)cc13)CN(C(=O)N1CCCCC1)CC2
How it was run: as §1

[6] = compound: c1cc(OCCN2CCCCC2)cc(-c2n[nH]c3ccc(-c4nnc[nH]4)cc23)c1
How it was run: as §1

entospletinib = compound: c1cn2cc(-c3ccc4cn[nH]c4c3)nc(Nc3ccc(N4CCOCC4)cc3)c2n1 [entospletinib]
How it was run: as §1

HMGB3 (UniProt O15347)
Sequence of UniProt O15347 (O15347 whole entry, looked up): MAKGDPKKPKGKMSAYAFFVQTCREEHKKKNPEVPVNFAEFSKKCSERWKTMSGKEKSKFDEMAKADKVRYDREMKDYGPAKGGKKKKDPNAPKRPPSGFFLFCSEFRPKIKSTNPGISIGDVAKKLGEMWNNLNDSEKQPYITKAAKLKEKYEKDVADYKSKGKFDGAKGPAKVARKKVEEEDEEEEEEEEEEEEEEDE
log2 fold change [1]: 0.025 | log2 fold change [2]: 0.153 | log2 fold change [3]: 0.143 | log2 fold change [4]: 0.136 | log2 fold change (entinostat): -0.032 | log2 fold change (vorinostat): -0.044 | log2 fold change (citarinostat): -0.159 | log2 fold change (silmitasertib): -0.068 | log2 fold change [5]: -0.043 | log2 fold change [6]: 0.146 | log2 fold change (entospletinib): 0.097

GNL3 (UniProt Q9BVP2)
Sequence of UniProt Q9BVP2 (Q9BVP2 whole entry, looked up): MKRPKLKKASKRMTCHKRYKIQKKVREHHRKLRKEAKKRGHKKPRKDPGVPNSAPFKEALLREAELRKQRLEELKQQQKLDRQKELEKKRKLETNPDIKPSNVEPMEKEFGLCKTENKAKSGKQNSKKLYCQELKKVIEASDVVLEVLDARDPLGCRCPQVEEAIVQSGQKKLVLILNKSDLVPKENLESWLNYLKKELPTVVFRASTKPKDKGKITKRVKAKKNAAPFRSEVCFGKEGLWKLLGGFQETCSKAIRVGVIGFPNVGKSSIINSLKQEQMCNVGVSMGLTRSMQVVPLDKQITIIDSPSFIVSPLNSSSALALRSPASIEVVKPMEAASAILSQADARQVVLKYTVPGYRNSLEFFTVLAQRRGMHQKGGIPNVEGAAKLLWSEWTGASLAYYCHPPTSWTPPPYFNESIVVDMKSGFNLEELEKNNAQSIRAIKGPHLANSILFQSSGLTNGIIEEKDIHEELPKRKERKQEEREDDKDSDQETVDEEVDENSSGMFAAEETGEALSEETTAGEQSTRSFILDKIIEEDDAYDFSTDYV
log2 fold change [1]: 0.08 | log2 fold change [2]: -0.061 | log2 fold change [3]: -0.098 | log2 fold change [4]: -0.088 | log2 fold change (entinostat): -0.069 | log2 fold change (vorinostat): -0.131 | log2 fold change (citarinostat): 0.134 | log2 fold change (silmitasertib): -0.066 | log2 fold change [5]: -0.027 | log2 fold change [6]: 0.041 | log2 fold change (entospletinib): -0.12

GALNT1 (UniProt Q10472)
Sequence of UniProt Q10472 (Q10472 whole entry, looked up): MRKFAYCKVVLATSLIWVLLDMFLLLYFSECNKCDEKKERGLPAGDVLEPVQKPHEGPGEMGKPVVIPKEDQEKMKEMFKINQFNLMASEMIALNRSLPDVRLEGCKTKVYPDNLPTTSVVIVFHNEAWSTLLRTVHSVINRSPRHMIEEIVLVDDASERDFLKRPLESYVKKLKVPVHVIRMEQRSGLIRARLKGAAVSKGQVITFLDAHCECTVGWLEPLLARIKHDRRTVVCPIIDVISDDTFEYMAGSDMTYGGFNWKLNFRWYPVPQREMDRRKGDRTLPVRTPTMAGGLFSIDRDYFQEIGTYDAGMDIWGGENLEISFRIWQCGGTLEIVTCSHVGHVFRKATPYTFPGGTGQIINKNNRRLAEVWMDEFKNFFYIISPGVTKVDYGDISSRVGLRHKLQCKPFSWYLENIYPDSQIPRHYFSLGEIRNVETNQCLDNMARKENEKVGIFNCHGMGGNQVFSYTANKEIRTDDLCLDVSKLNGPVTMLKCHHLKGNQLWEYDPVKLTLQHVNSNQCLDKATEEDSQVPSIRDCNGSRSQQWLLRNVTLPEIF
log2 fold change [1]: -0.016 | log2 fold change [2]: -0.012 | log2 fold change [3]: -0.068 | log2 fold change [4]: -0.016 | log2 fold change (entinostat): -0.027 | log2 fold change (vorinostat): 0.067 | log2 fold change (citarinostat): 0.011 | log2 fold change (silmitasertib): -0.007 | log2 fold change [5]: -0.121 | log2 fold change [6]: 0.046 | log2 fold change (entospletinib): 0.01

GTF3C5 isoform 3 (UniProt Q9Y5Q8)
Sequence of UniProt Q9Y5Q8 (Q9Y5Q8 whole entry, looked up): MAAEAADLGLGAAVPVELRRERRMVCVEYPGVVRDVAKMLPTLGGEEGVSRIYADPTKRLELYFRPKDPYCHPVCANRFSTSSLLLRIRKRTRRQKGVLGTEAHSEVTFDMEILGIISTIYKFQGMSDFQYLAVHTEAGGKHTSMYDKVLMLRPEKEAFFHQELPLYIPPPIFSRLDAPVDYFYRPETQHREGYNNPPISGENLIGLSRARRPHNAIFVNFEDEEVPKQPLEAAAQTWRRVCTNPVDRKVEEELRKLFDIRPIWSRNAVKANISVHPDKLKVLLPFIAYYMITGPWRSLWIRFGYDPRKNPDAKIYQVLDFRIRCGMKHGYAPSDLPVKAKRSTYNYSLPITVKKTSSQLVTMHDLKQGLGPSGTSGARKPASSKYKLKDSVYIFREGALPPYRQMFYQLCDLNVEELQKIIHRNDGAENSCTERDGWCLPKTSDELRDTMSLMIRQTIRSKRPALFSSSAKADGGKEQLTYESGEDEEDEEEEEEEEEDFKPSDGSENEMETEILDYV
log2 fold change [1]: -0.028 | log2 fold change [2]: 0.211 | log2 fold change [3]: -0.054 | log2 fold change [4]: -0.051 | log2 fold change (entinostat): 0.046 | log2 fold change (vorinostat): 0.072 | log2 fold change (citarinostat): -0.074 | log2 fold change (silmitasertib): -0.034 | log2 fold change [5]: 0.042 | log2 fold change [6]: 0.013 | log2 fold change (entospletinib): 0.226

GALNT4 (UniProt Q8N4A0)
Sequence of UniProt Q8N4A0 (Q8N4A0 whole entry, looked up): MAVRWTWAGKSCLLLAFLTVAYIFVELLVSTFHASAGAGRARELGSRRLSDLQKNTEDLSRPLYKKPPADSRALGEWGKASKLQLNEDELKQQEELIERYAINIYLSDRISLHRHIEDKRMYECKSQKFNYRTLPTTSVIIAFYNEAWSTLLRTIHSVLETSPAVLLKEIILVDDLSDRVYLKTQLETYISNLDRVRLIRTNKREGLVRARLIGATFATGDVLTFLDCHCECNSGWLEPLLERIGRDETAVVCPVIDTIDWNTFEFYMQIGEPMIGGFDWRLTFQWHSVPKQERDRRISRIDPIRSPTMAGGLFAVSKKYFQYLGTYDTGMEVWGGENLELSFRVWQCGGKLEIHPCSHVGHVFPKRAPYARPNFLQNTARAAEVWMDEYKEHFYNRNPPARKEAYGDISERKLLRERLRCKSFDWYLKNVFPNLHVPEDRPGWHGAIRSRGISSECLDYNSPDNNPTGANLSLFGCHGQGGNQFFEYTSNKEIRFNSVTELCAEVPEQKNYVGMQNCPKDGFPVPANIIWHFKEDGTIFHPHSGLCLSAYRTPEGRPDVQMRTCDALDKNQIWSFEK
log2 fold change [1]: -0.013 | log2 fold change [2]: -0.117 | log2 fold change [3]: -0.072 | log2 fold change [4]: -1.32 (active) | log2 fold change (entinostat): -0.064 | log2 fold change (vorinostat): 0.055 | log2 fold change (citarinostat): 0.009 | log2 fold change (silmitasertib): 0.003 | log2 fold change [5]: 0.051 | log2 fold change [6]: -0.064 | log2 fold change (entospletinib): -0.015

FUBP3 (UniProt Q96I24)
Sequence of UniProt Q96I24 (Q96I24 whole entry, looked up): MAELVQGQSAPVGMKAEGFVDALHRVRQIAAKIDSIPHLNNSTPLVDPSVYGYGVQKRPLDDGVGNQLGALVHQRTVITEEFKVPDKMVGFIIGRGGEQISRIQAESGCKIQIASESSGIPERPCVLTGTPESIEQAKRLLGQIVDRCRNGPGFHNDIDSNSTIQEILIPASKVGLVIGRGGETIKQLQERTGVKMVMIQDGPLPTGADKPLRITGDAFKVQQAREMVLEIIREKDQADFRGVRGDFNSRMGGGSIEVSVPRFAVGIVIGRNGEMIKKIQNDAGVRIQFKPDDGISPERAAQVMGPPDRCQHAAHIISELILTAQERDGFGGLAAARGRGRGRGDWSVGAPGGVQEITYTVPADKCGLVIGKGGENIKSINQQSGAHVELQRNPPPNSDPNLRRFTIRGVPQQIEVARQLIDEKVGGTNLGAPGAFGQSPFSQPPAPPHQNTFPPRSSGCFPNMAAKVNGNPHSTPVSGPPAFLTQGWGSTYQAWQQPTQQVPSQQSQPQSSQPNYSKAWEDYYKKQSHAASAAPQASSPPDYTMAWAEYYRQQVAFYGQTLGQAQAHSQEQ
log2 fold change [1]: -0.023 | log2 fold change [2]: 0.024 | log2 fold change [3]: -0.048 | log2 fold change [4]: -0.011 | log2 fold change (entinostat): 0.003 | log2 fold change (vorinostat): 0.062 | log2 fold change (citarinostat): -0.005 | log2 fold change (silmitasertib): 0.045 | log2 fold change [5]: 0.186 | log2 fold change [6]: 0.006 | log2 fold change (entospletinib): 0.022

HIST2H2BF isoform 2 (UniProt Q5QNW6)
log2 fold change [1]: 0.048 | log2 fold change [2]: 0.225 | log2 fold change [3]: 0.48 | log2 fold change [4]: -0.029 | log2 fold change (entinostat): 0.159 | log2 fold change (vorinostat): 0.123 | log2 fold change (citarinostat): -0.001 | log2 fold change (silmitasertib): -0.064 | log2 fold change [5]: 0.101 | log2 fold change [6]: 0.016 | log2 fold change (entospletinib): 0.06

FBXO42 (UniProt Q6P3S6)
Sequence of UniProt Q6P3S6 (Q6P3S6 whole entry, looked up): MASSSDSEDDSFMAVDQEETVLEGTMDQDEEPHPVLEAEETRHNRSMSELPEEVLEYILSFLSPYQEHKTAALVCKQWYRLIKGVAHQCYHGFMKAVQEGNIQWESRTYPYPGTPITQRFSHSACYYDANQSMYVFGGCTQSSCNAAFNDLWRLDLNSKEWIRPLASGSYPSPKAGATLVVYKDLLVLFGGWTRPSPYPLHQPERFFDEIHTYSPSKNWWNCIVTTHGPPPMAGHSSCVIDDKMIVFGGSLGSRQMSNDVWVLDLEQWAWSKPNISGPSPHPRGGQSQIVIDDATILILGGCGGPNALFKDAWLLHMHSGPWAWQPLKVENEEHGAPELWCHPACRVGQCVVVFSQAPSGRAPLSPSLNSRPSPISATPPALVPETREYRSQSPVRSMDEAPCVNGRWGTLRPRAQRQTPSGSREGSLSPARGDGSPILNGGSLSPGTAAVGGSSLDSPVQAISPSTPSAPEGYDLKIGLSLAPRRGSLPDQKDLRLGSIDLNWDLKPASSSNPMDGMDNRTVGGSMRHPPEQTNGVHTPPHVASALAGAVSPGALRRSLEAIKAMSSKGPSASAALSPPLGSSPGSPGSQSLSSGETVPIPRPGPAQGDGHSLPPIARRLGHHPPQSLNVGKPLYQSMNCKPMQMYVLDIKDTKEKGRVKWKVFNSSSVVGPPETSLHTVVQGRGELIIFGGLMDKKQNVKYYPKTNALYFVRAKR
log2 fold change [1]: -0.048 | log2 fold change [2]: -0.087 | log2 fold change [3]: -0.176 | log2 fold change [4]: 0.061 | log2 fold change (entinostat): -0.028 | log2 fold change (vorinostat): -0.03 | log2 fold change (citarinostat): -0.001 | log2 fold change (silmitasertib): 0.006 | log2 fold change [5]: 0.013 | log2 fold change [6]: -0.026 | log2 fold change (entospletinib): -0.049

GLA (UniProt P06280)
Sequence of UniProt P06280 (P06280 whole entry, looked up): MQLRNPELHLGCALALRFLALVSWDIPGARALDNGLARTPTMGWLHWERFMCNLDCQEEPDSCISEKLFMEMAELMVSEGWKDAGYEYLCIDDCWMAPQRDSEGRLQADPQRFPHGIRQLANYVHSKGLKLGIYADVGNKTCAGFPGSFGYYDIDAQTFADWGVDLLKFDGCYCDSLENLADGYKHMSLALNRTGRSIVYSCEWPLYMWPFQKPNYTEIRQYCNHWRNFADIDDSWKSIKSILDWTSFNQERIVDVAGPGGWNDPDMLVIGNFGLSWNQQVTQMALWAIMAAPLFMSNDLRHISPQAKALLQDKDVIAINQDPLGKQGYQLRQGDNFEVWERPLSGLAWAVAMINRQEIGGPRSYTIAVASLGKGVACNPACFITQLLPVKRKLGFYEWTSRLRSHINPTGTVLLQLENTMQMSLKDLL
log2 fold change [1]: 0.04 | log2 fold change [2]: -0.049 | log2 fold change [3]: -0.143 | log2 fold change [4]: -0.066 | log2 fold change (entinostat): -0.034 | log2 fold change (vorinostat): 0.056 | log2 fold change (citarinostat): 0.027 | log2 fold change (silmitasertib): -0.03 | log2 fold change [5]: -0.036 | log2 fold change [6]: 0.029 | log2 fold change (entospletinib): 0.017

GHDC (UniProt Q8N2G8)
Sequence of UniProt Q8N2G8 (Q8N2G8 whole entry, looked up): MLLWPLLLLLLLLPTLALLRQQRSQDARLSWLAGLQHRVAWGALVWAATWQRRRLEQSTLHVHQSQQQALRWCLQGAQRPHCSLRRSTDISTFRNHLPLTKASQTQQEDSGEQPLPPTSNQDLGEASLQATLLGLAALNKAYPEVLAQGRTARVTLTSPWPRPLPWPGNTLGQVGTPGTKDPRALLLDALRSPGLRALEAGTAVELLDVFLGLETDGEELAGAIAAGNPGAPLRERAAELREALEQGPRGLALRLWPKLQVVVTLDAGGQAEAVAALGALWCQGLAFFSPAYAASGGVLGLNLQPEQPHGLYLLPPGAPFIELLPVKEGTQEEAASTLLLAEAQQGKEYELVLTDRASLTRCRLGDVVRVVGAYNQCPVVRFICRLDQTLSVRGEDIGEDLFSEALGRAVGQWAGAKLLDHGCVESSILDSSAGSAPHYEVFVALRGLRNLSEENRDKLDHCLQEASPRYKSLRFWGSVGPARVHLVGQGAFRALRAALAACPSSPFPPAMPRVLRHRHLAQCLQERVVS
log2 fold change [1]: -0.021 | log2 fold change [2]: 0.013 | log2 fold change [3]: 0.005 | log2 fold change [4]: -0.018 | log2 fold change (entinostat): 0.004 | log2 fold change (vorinostat): -0.023 | log2 fold change (citarinostat): 0.045 | log2 fold change (silmitasertib): 0.001 | log2 fold change [5]: -0.045 | log2 fold change [6]: -0.03 | log2 fold change (entospletinib): 0.038
